Compounds with a hit are over-represented: about 2.4% of the library has one in this group of screens.
TMEM16A act – TMEM16A chloride channel activators or potentiators, primary screen, cell-based, HTS; Anoctamin-1 (Mus musculus), Q8BHY3; HEK293 TMEM16A/YFP-H148Q/I152L, iodide quench fluorescence; hits give low values; B-score at 10 µM; 340,000 tested, 0.3% active;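 active = fluorescence-ratio B-score plate-corrected deviation score at least 3 library SD below zero, with starting fluorescence score within 5 deviations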;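 also: channel opened by trigger with iodide after compound preincubation; score built on the fluorescence ratio of max minus min over baseline; more negative score means more quench and so TMEM16A activation or potentiation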
Target sequence (Q8BHY3 whole entry, looked up): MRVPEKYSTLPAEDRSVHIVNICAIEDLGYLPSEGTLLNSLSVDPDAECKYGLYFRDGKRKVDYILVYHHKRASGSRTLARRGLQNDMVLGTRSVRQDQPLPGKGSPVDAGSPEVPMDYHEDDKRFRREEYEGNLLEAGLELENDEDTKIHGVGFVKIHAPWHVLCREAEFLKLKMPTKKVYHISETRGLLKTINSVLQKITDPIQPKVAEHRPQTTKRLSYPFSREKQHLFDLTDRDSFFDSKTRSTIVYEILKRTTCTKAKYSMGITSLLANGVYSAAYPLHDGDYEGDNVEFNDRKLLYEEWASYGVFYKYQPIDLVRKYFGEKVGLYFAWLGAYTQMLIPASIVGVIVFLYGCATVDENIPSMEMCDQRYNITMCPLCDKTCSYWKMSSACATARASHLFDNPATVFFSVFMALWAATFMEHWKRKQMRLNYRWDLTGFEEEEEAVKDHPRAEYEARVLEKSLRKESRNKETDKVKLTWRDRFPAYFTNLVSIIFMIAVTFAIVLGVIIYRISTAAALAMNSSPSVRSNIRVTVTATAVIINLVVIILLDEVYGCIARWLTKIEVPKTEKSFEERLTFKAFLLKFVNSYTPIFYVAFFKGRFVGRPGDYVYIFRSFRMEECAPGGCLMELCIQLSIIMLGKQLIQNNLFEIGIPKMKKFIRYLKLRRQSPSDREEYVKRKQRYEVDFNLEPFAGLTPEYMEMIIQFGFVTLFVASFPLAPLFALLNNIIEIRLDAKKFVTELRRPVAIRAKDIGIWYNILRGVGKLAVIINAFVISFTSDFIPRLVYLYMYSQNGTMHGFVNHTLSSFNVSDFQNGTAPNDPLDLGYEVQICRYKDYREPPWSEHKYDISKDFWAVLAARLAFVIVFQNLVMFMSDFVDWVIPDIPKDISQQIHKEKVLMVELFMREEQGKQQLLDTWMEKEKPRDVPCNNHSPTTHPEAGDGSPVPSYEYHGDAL
CRFR2-BP ag – agonists of CRF-BP/CRF-R2 complex, primary screen, cell-based, HEK293, calcium dye fluorescence, uHTS. AID 588473, 2011. activation, % at 13.2 µM. calcium dye fluorescence (FLIPR); percent of saturating CRF peptide response. 350,000 tested, 0.46% active. CRF-binding protein / CRF receptor 2 complex (human);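 active = activation of at least 50%, plus an integration ratio under a set limit after plate pattern correction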
ANO1 block – TMEM16A chloride channel inhibitors, primary screen, cell-based, HTS; Anoctamin-1 (Mus musculus), Q8BHY3; normalized B-score (activity score, 25-100; higher = stronger inhibition) at 10 µM; HEK293 TMEM16A/YFP iodide influx fluorescence, ionomycin; 310,000 tested, 1.2% active;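 active = ratio plate-corrected score three or more library SD toward inhibition, starting fluorescence score within five deviations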;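 also: score derived from kinetic fluorescence span divided by baseline fluorescence per well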
Cardiac RTF inh – cardiac RTF calcium sensitivity inhibitors, primary screen, biochemical, IANBD-TnC fluorescence, EC70 calcium | Troponin I, cardiac muscle (Homo sapiens) + Troponin T, cardiac muscle (Homo sapiens) + … | IANBD-labeled cardiac RTF, Ca2+ fluorescence | inhibition, % at 7.15 µM | 340,000 tested, 0.12% active;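 active = inhibition above the mean inhibition of all tested compounds plus 3 SD, cut at about 17% in these data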;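 also: assay run at fixed EC70 calcium of 1.6 mM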
CRFBP-R2 block – antagonists of CRF-BP/CRF-R2 complex, primary screen, cell-based, HEK293, calcium dye fluorescence, uHTS | CRF-induced calcium fluorescence | inhibition, % at 11.8 µM | 350,000 tested, 0.59% active;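 active = inhibition of the ligand-induced calcium signal above about 50% at the single tested concentration, limit read from the data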
cardiac RTF act – cardiac RTF calcium sensitivity activators, primary screen, biochemical, IANBD-TnC fluorescence, EC20 calcium; IANBD-labeled TnC RTF fluorescence at EC20 calcium; 0% EC20 calcium, 100% full calcium; 340,000 tested, 0.24% active; activation, % at 7.2 µM;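 active = activation above the mean over all tested compounds plus 3 SD, cut at about 30% in these data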;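 also: rise in fluorescence read as greater calcium sensitivity of cardiac thin filaments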
TMEM16A reconf – TMEM16A chloride channel inhibitors, confirmation, cell-based, re-confirmation. shares compounds with ANO1 block. 2,300 tested, 39% active. inhibition, % at 10 µM. HEK293 TMEM16A/YFP-H148Q, iodide quench fluorescence; ionomycin added to raise cell calcium. AID 652189, 2013;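 active = mean duplicate percent inhibition, scaled so buffer wells are 0 and the reference blocker 100, over three buffer SD above buffer mean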
HEK293 Ca mobil – calcium mobilization in TMEM16A/YFP HEK293 cells, confirmation, counter-screen for TMEM16A inhibitor project; shares compounds with ANO1 block; Fluo4 calcium mobilization; calcium response (% of ionomycin), % at 10 µM; 2,300 tested, 2% active;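 active = duplicate-averaged calcium signal over 20% of the ionomycin maximum, relative to buffer baseline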;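 also: each well's signal is peak minus trough fluorescence divided by its pre-addition baseline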
Parental YFP cnt – iodide YFP quench changes in parental YFP-HEK293, counter-screen for TMEM16A inhibitor project, cell-based; shares compounds with ANO1 block; ionomycin; YFP ratio F(max-min)/F0 at 10 µM; 2,300 tested, under 10 active; AID 652233, 2013;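 active = yellow fluorescent protein signal ratio exceeding the buffer control mean by over 5 SD of those controls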;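 also: ratio is mean of duplicate wells from kinetic YFP trace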
ClC-1 rat inh – ClC-1 chloride channel inhibition, selectivity assay for TMEM16A inhibitor project, cell-based, voltage-dependent ClC-1. shares compounds with ANO1 block. CHO ClC-1-YFP, iodide influx fluorescence quench; iodide control reads 0, buffer control 100. ratio percent, % at 10 µM. 2,300 tested, under 10 active. AID 652236, 2013;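 active = duplicate-mean ratio percent above the mean of iodide-only control wells, which defines zero, plus 5 of their SD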;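 also: higher percent means stronger block of ClC-1 iodide influx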
Hits are given with their value; n = inactive; x = no result shown.

SMILES | TMEM16A act | CRFR2-BP ag | ANO1 block | Cardiac RTF inh | CRFBP-R2 block | cardiac RTF act | TMEM16A reconf | HEK293 Ca mobil | Parental YFP cnt | ClC-1 rat inh
CC(=O)c1ccc(N2CCN(C(=O)Nc3ccc(C(C)C)cc3)CC2)cc1 | n | n | 100 | n | n | n | 29% | n | n | n
CCSC(=S)c1c(C)[nH]n(-c2ccccc2)c1=O | n | n | 100 | n | n | n | 29% | n | n | n
COc1ccc(-n2c(=O)c(CCC(=O)N(C)Cc3ccccc3C)nc3ccccc32)cc1 | n | n | n | n | n | n | x | x | x | x
Cc1ccc(C(=O)CSc2nc3ccccc3c(=O)[nH]2)cc1 | n | n | 100 | n | n | n | n | n | n | n
Cc1noc(C)c1C(=O)Nc1sc(C)c(-c2ccccc2)c1C#N | n | n | 25 | n | n | n | 46% | n | n | n
O=C(NNC(=S)NC(=O)c1ccccc1[N+](=O)[O-])c1ccc(Cl)cc1Cl | n | n | n | n | n | n | x | x | x | x
Cc1onc(-c2ccccc2Cl)c1C(=O)Nc1cccc(-c2cn3cccnc3n2)c1 | n | n | 25 | n | n | n | n | n | n | n
CC(C)[C@@H](N)C(=O)N/N=C/c1ccc2nccnc2c1 | n | n | n | n | n | n | x | x | x | x
O=C(COc1ccc(Cl)cc1)Nc1ccc(Cc2ccncc2)cc1 | n | n | 25 | n | n | n | 17.0% | n | n | n
COc1ccccc1N1CCN(c2ccc3c(c2)S(=O)(=O)c2cccc(C(=O)NCc4ccc(F)cc4)c2C3=O)CC1 | x | n | x | x | n | x | x | x | x | x
COc1ccc(-n2c(O)c(C=NC3CC3)c(=O)[nH]c2=O)cc1 | n | n | n | n | n | n | x | x | x | x
O=C(CN1CCN(c2ccccc2)CC1)N/N=C/c1cccc(F)c1 | n | n | n | n | n | n | x | x | x | x
O=C(CN1CCCCC1)Nc1nc(-c2ccccc2)cs1 | n | n | n | n | n | n | x | x | x | x
CN(c1cccc(NC(=O)Nc2cccc(Cl)c2)c1)S(C)(=O)=O | n | n | 100 | n | n | n | 42% | n | n | n
Cc1ccc(C(=O)N(Cc2nc3ccccc3c(=O)[nH]2)C2CCCC2)cc1 | n | n | 100 | n | n | n | n | n | n | n
COCC(=O)NCCSc1c(C)[nH]c2ccccc12 | n | n | 100 | n | n | n | n | n | n | n
CCn1ccnc1CN(C)Cc1cn[nH]c1-c1ccc(OC)c(F)c1 | n | n | n | n | n | n | x | x | x | x
Cn1nc(CC(=O)Nc2ccc(N3CCN(C(=O)OC(C)(C)C)CC3)cc2)c2ccccc2c1=O | n | n | 25 | n | n | n | n | n | n | n
O=C1CC(N2CCN(c3nc4ccccc4s3)CC2)C(=O)N1Cc1cccs1 (configuration not stated) | n | n | 100 | n | n | n | 30.0% | n | n | n
O=C(NCCCN1CCOCC1)c1cc(S(=O)(=O)N2CCCCC2)ccc1Cl | x | n | x | x | n | x | x | x | x | x
Cn1nc(CC(=O)Nc2ccc3c(c2)OCCO3)c2ccccc2c1=O | n | n | 25 | n | n | n | n | n | n | n
COc1ccc(OC2C(=O)N(Cc3ccc4c(c3)OCO4)C2c2cccs2)cc1 (configuration not stated) | n | n | 100 | n | n | n | 28% | n | n | n
COc1ccc2c(c1)CC/C(=C\C=C\c1ccccc1OC)C2=O | n | n | n | n | n | n | x | x | x | x
O=C(Nc1ncc(S(=O)(=O)c2ccc([N+](=O)[O-])cc2)s1)c1cccnc1 | n | n | n | n | n | n | x | x | x | x
CSc1ncccc1C(=O)Nc1ccc(OC(F)(F)F)cc1 | n | n | n | n | n | n | x | x | x | x
SMILES | TMEM16A act | CRFR2-BP ag | ANO1 block | Cardiac RTF inh | CRFBP-R2 block | cardiac RTF act | TMEM16A reconf | HEK293 Ca mobil | Parental YFP cnt | ClC-1 rat inh
O=C(CSc1ccc(F)cc1)N1CCC(c2nc3ccccc3s2)CC1 | n | n | 100 | n | n | n | 29.0% | n | n | n
CCOC(=O)c1c(NC(C)=O)sc2c1CCCNC2=O | n | n | n | n | n | n | x | x | x | x
COC(=O)c1cc2c(n1S(=O)(=O)c1ccc(C)cc1)C(=O)C(=O)c1[nH]cc(C(=O)OCc3ccccc3)c1-2 | n | n | x | n | n | n | x | x | x | x
Cc1nc(-c2cc(C#N)c(=O)[nH]c2C)cs1 | n | n | n | n | n | n | x | x | x | x
C[C@H]1CN([C@@H](C)CO)S(=O)(=O)c2ccc(Br)cc2O[C@H]1CN(C)C(=O)c1cccnc1 | x | n | x | x | n | x | x | x | x | x
COc1cc(Cl)c(C)cc1NC(=O)CSc1ccccc1 | n | n | n | n | n | n | x | x | x | x
CC(=O)c1cccc(N=c2scc(-c3ccc(S(=O)(=O)N4CCOCC4)cc3)n2CCO)c1 | n | n | 25 | n | n | n | 38% | n | n | n
COc1ccc(N2C(=O)CCC(C(=O)N3CCN(c4ccccn4)CC3)C2c2ccc(F)cc2)cc1 (configuration not stated) | n | n | n | n | n | n | x | x | x | x
CCCc1ccc(Oc2c(-c3ccc(O)c(C)c3O)n[nH]c2C)cc1 | n | n | 100 | n | n | n | n | n | n | n
O=C(COC(=O)C12CC3CC(CC(C3)C1)C2)Nc1ccc(OC(F)F)cc1 | n | n | 25 | n | n | n | n | n | n | n
CC(=O)Nc1ccc(S(=O)(=O)N(C)c2ccc(OCC(=O)OCC(=O)NCc3ccco3)cc2)cc1 | n | n | n | n | n | n | x | x | x | x
CCOc1ccc(NS(=O)(=O)c2ccc(NC(=S)NC(=O)CC(C)C)cc2)cc1 | n | n | 100 | n | n | n | 38.0% | n | n | n

Assay outcomes as filed in PubChem BioAssay.
